From PubChem BioAssay (NCATS)
Inconclusive results are not listed. The source made the active and inactive calls. The call rests on the fitted dose curve; in most records, active means well fitted inhibition curve with a large enough effect; inconclusive means small, poorly fitted or top-dose-only effect; inactive means flat fitted curve, though single readings scatter.

Columns and labels:
Experiment in all cases: qHTS profiling for inhibitors of Plasmodium falciparum proliferation (AID 504749); further: nearly all actives have a fitted effect of over 60% in size
Details in all cases: P. falciparum in erythrocytes, SYBR Green DNA, 72 h; series mostly up to 28.7 µM
JCK = tested on: JCK
Method in brief: (§1)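 SYBR Green fluorescence of parasite DNA, read after lysis and overnight dark incubation, measured growth over 72 h in erythrocyte culture at 0.3% parasitemia and 2.5% hematocrit. Data normalised to DMSO and 0.29 uM artemisinin, with plate-drift correction.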

N140 = tested on: N140
Method in brief: as §1

P93_24 = tested on: P93_24
Method in brief: as §1

P94_40 = tested on: P94_40
Method in brief: as §1

PC26 = tested on: PC26
Method in brief: as §1

PC49 = tested on: PC49
Method in brief: as §1

SC27B = tested on: SC27B
Method in brief: as §1

TAB109 = tested on: TAB109
Method in brief: as §1

PAD = tested on: PAD
Method in brief: as §1

PC15 = tested on: PC15
Method in brief: as §1

Measured: Potency
Potency means the concentration at half of the fitted maximal effect.

CCOC(=O)c1c(N)sc2c1CCN(Cc1ccccc1)C2
active: JCK 11.2 µM | N140 12.6 µM | P93_24 5.01 µM | P94_40 5.62 µM | PC26 5.36 µM | PC49 5.01 µM | SC27B 10 µM | TAB109 4.47 µM

CC(C)(C)CC(C)(C)c1ccc(O)c(-n2nc3ccccc3n2)c1
active: P93_24 10 µM | PC49 10 µM | SC27B 11.2 µM
inactive: JCK | PC26

CCOCCn1c(N2CCCN(C)CC2)nc2ccccc21
inactive: JCK | N140 | P93_24 | P94_40 | SC27B

C[N+]1(C)CCC(=C(c2ccccc2)c2ccccc2)CC1
not listed: PC15
inactive: all other assays above

CC(C)Nc1cccnc1N1CCN(C(=O)c2cc3cc(NS(C)(=O)=O)ccc3[nH]2)CC1
not listed: P93_24
inactive: all other assays above

OCCOCCN1CCN(C2=Nc3ccccc3Sc3ccccc32)CC1
not listed: PC26
inactive: all other assays above

O=C(CN1CCN(Cc2ccc3c(c2)OCO3)CC1)N1c2ccccc2Sc2ccccc21
inactive: JCK | PC49
active: P93_24 8.91 µM | P94_40 8.91 µM | PAD 12.6 µM | TAB109 3.55 µM

NC(=O)C1(N2CCCCC2)CCN(CCCC(=O)c2ccc(F)cc2)CC1
not listed: P93_24 | TAB109
inactive: all other assays above

CC(=O)NCCCCCC(=O)O
not listed: PC26
inactive: all other assays above

OC1C(O)C(O)C(O)C(O)C1O (stereo not given)
not listed: P93_24
inactive: all other assays above

COc1ccc(CCN(C)CCCN2CCc3cc(OC)c(OC)cc3CC2=O)cc1OC
not listed: P93_24
inactive: all other assays above

CN1CCC[C@@H]1CCO[C@](C)(c1ccccc1)c1ccc(Cl)cc1
inactive: JCK | P94_40 | PAD | PC26 | SC27B

C/C=C/c1ccc(O)c(OC)c1
not listed: P93_24
inactive: all other assays above

CN(Cc1ccc(C(C)(C)C)cc1)Cc1cccc2ccccc12
not listed: P93_24 | P94_40
inactive: all other assays above

C#C[C@]1(OC(C)=O)CC[C@H]2[C@@H]3CCC4=C/C(=N/O)CC[C@@H]4[C@H]3CC[C@@]21CC
not listed: PC26
inactive: all other assays above

COc1cc(N)c(Cl)cc1C(=O)NC1CCN(Cc2ccccc2)CC1
not listed: PC26
inactive: all other assays above

Cc1ccc2c(Br)cc(Br)c(O)c2n1
active: JCK 10 µM | N140 10 µM | SC27B 11.2 µM
inactive: PC15

CC(C)[N+](C)(C)CC(O)COc1cccc2ccccc12 (stereo not given)
not listed: P93_24 | P94_40 | TAB109
inactive: all other assays above

CC(=O)O[C@H]1C[C@@H]2CC[C@@H]3[C@H](CC[C@@]4(C)[C@H]3C[C@H]([N+]3(C)CCCCC3)[C@@H]4OC(C)=O)[C@@]2(C)C[C@@H]1N1CCCCC1
not listed: P93_24 | P94_40 | TAB109
inactive: all other assays above

C=CCN1CCc2nc(N)sc2CC1
not listed: P93_24
inactive: all other assays above

CC[N+](C)(CC)CCOC(=O)C(O)(c1ccccc1)C1CCCCC1 (stereo not given)
not listed: P93_24
inactive: all other assays above

NCCNc1cccc2ccccc12
not listed: P93_24 | SC27B
inactive: all other assays above

O=C(c1ccc(F)cc1)C1CCN(CCn2c(=S)[nH]c3ccccc3c2=O)CC1
active: JCK 11.2 µM | N140 5.01 µM | P93_24 3.98 µM | P94_40 3.16 µM | PAD 8.91 µM | PC26 8.49 µM | PC49 11.2 µM | SC27B 3.16 µM | TAB109 4.47 µM

CC(C)=CCOc1ccc(/C=C/C(=O)c2ccc(OCC=C(C)C)cc2OCC(=O)O)cc1
not listed: PC26
inactive: all other assays above

O=C(NC1CCN(CCc2c[nH]c3ccccc23)CC1)c1ccccc1
inactive: JCK | N140 | PAD | SC27B

CCN(CC)CCNc1ccc(CO)c2sc3ccccc3c(=O)c12
active: JCK 11.2 µM | N140 0.708 µM | P93_24 0.891 µM | P94_40 1.58 µM | PAD 1 µM | PC15 3.16 µM | PC26 7.57 µM | SC27B 1.12 µM | TAB109 1.58 µM

CCCCCCCCNC(C)C(O)c1ccc(SC(C)C)cc1 (stereo not given)
active: JCK 3.16 µM | P93_24 0.891 µM | P94_40 0.447 µM | PAD 0.398 µM | PC15 0.355 µM | PC26 0.849 µM | PC49 0.794 µM | SC27B 1.12 µM | TAB109 1 µM
